{"source": "PubChem BioAssay (NCATS)", "note": "Records with an inconclusive call do not appear. Activity calls are given as the source filed them. Calls come from the whole dose curve. Potency is the fitted concentration of half-maximal effect.", "data": [{"experiment": "Cytotoxicity counterscreen for inhibitors of SARS-CoV-2 cell entry (AID 1645845); note: nearly all actives have a fitted effect of over 50% in size; for activity change, negative = cytotoxicity: % is set by controls: 0 for no effect and ±100 for the full control effect", "conditions": "cell viability (SARS-CoV-2 entry assay cells); series mostly up to 57.1 µM; activity change, negative = cytotoxicity: at the top concentration", "outline": "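Counterscreen run in the same HEK293-ACE2 line as the pseudotyped-particle entry assay, without particles. Viability after 48 h at 37 C was read as ATP luminescence, scaled between cell-containing and cell-free wells.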", "values": [{"smiles": "COc1cc(/C=C/C(=O)CC(=O)/C=C/c2ccc(O)c(OC)c2)ccc1O", "Potency": "31.6 µM (active)"}, {"smiles": "CN(CCOc1ccc(C[C@H](Nc2ccccc2C(=O)c2ccccc2)C(=O)O)cc1)c1ccccn1", "Potency": "inactive"}, {"smiles": "CN1CCN(c2ncc(-c3cc(Cl)cc(Cl)c3Cl)c(N)n2)CC1", "activity change, negative = cytotoxicity": "-13.2% (inactive)"}, {"smiles": "O=C(NCc1ccccc1)c1csc(Nc2ccncn2)n1", "outcome": "inactive"}]}, {"experiment": "Primary qHTS to identify inhibitors of SARS-CoV-2 cell entry (AID 1645846); note: nearly all actives have a fitted effect of over 45% in size", "conditions": "SARS-CoV-2 pseudovirus cell entry assay, luminescence; activity change, negative = inhibition: at 57.1 µM (top of the series) unless noted", "outline": "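Data are normalized to wells receiving SARS-CoV-2-S pseudoparticles and those given bald particles. Entry signal was luciferase luminescence in stable hACE2 Expi293F cells, 48 hr post-infection, after 1 hr compound pretreatment.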", "units": {"activity change, negative = inhibition": "%"}, "values": [{"smiles": "CCN(c1cc(-c2ccc(CN3CCOCC3)cc2)cc(C(=O)NCc2c(C)cc(C)[nH]c2=O)c1C)C1CCOCC1", "outcome": "inactive"}, {"smiles": "CC1=C(CO)C(=O)O[C@@H]([C@@H](C)[C@H]2CC[C@H]3[C@@H]4C[C@H]5O[C@]56[C@@H](O)C=CC(=O)[C@]6(C)[C@H]4CC[C@]23C)C1", "Potency": "1.26 µM (active)"}, {"smiles": "C=CC(=O)Nc1ccc(F)c(-c2ncnc3[nH]cc(C(=O)OCC)c23)c1", "outcome": "inactive"}, {"smiles": "Nc1ccc(/C=C/C(=O)NCc2cc3cc(-c4ccc(C(=O)N5CCC(F)(F)CC5)cc4)cc(-c4ccc(F)cc4)c3o2)cn1", "activity change, negative = inhibition": -96.3}, {"smiles": "C[C@@H]1COCCN1c1cc(C2(S(C)(=N)=O)CC2)nc(-c2ccnc3[nH]ccc23)n1", "note": "(some centres not stated)", "Potency": "10 µM (active)"}, {"smiles": "C=CC(=O)N1CC/C(=C\\c2ccc(F)c([N+](=O)[O-])c2)C(=O)/C(=C/c2ccc(F)c([N+](=O)[O-])c2)C1", "Potency": "0.891 µM (active)"}, {"smiles": "COc1cc2c(NC3CCN(CC4CCCCC4)CC3)nc(N3CCCN(C(C)C)CC3)nc2cc1OCCCN1CCCCC1", "Potency": "3.16 µM (active)"}, {"smiles": "CC(C)Nc1cc(-c2c[nH]c(C(=O)N[C@H](CO)c3cccc(Cl)c3)c2)c(Cl)cn1", "Potency": "31.6 µM (active)"}]}]}
